From PubChem BioAssay
ABHD5-PLIN5 inh – ABHD5-PLIN5 interaction inhibitors, primary screen, cell lysate, split luciferase complementation, luminescence; Split G. princeps luciferase complementation, 4 h; inhibition, % at 4 µM; 0.78% of 360,000 active; AID 602281, 2012;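 active = inhibition above the mean inhibition across every tested compound plus 3 SD, cut at about 22% in these data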;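 also: 0% = DMSO only wells and the 100% control is not disclosed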
PAX8 reporter – inhibitors of PAX8-driven TPO luciferase reporter, primary screen, RMG-I cells, single concentration; 1.2% of 360,000 active; SteadyGlo, 24 h; inhibition, % at 12.6 µM; AID 652154, 2013;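 active = mean replicate inhibition at least 60% with every replicate also reaching 60%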;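 also: luciferase light reporting Pax8 driven TPO promoter activity; plate controls were median of neutral control wells for no effect and mitoxantrone controls for full effect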
Shn3 3UTR inh – reduction of Shn3 3'UTR firefly luciferase signal, primary screen, Schnurri-3 inhibitor project, cell-based, Clone20 osteoblasts, set 2; inhibition, % at 12.5 µM; Clone20 osteoblast Shn3 3'UTR firefly luciferase, 24 h; 0.52% of 360,000 active;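 active = mean inhibition of at least 75% with every replicate also reaching 75%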;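 also: 0% = median of neutral control wells and 100% = pilot-screen positive control compound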
Peg3 prom inh – Peg3 promoter-driven luciferase inhibitors, primary screen, cell-based, HeLa, luciferase luminescence; AID 588405, 2011; 1.7% of 360,000 active; inhibition, % at 20 µM; HeLa PEG-Prom luciferase reporter, overnight;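 active = inhibition of at least 50% at 20 µM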
TRPM1 prom inh – inhibitors of MITF-dependent TRPM1 promoter reporter, primary screen, cell-based, SK-MEL-5, single point, luciferase | SK-MEL-5 TRPM1 promoter luciferase, 24 h | inhibition, % at 12.5 µM | 0.83% of 330,000 active | AID 488899, 2010;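 active = mean inhibition across replicates of 60% or more, whatever share of single replicates reaches that level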
EWS-Fli block – EWS/Fli-driven NR0B1 reporter inhibitors, primary screen, A673 cells, NR0B1 luciferase, luminescence, MLPCN library | 0.67% of 350,000 active | viability-normalised | inhibition, % at 12.6 µM;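 active = mean inhibition of at least 50% after viability correction, with every replicate also passing that limit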;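 also: firefly luciferase signal divided by Alamar Blue viability fluorescence both relative to DMSO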
ABHD5 PLIN5 conf – ABHD5-PLIN5 interaction inhibitors, confirmation, biochemical, luminescence; inhibition, % at 4 µM; AID 651612, 2012; 67% of 2,200 active; shares compounds with ABHD5-PLIN5 inh; in the data active = inhibition above about 23%;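 also: 0% = DMSO vehicle wells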
HNF4 split-luc – HNF4 dimerization inhibitors, counter-screen for ABHD5-PLIN5 interaction inhibitor project, biochemical, split-luciferase complementation, luminescence; shares compounds with ABHD5-PLIN5 inh; inhibition, % at 4 µM; 77% of 2,200 active; AID 651674, 2012;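 active = mean inhibition across replicate wells exceeding the computed hit threshold, cut at about 13% in these data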;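 also: light from luciferase halves that rejoin when HNF4 fusion proteins dimerize; 0% = DMSO only wells and the 100% control is not given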
Target sequence (P41235 whole entry, looked up, the tested form may be a part): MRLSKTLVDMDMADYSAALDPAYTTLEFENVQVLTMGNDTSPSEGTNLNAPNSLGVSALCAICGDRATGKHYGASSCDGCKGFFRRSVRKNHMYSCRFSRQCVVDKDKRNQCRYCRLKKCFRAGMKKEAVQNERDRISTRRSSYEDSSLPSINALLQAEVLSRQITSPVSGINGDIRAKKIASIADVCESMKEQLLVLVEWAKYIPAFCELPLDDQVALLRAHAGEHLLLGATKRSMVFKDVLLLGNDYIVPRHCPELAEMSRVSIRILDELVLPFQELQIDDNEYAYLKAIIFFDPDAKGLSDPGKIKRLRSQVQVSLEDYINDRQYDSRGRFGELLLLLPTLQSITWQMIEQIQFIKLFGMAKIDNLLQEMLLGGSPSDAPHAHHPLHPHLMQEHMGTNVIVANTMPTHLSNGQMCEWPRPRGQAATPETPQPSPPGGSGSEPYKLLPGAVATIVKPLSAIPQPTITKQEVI
Numbers without * were called inactive. The list is not random: actives were taken first. Their share in the collection is about 3%.

For O=c1c2cc(N3CCOCC3)ccc2[nH]c(=S)n1Cc1cccc(Cl)c1 the results were ABHD5-PLIN5 inh 7.7, Shn3 3UTR inh -0.4, Peg3 prom inh 19.6 and TRPM1 prom inh 5.9.
C=C1C(=O)OC2CC1C(OC(C)=O)CC(C)=CCCC(C)=CCCC2(C)O (stereo not given) was read as ABHD5-PLIN5 inh 61.2*, Shn3 3UTR inh 94.4*, Peg3 prom inh 98.9*, EWS-Fli block 38.4, ABHD5 PLIN5 conf 83.1* and HNF4 split-luc 65.5*.
Cn1cnc([N+](=O)[O-])c1S(=O)(=O)Oc1ccccc1 was read as ABHD5-PLIN5 inh 62.2*, PAX8 reporter 89.8*, Shn3 3UTR inh 94.6*, Peg3 prom inh 102.8*, TRPM1 prom inh 37.4, EWS-Fli block 25.7, ABHD5 PLIN5 conf 75.3* and HNF4 split-luc 95.2*.
CC(=C/C(=O)O)/C=C/c1ccco1 was read as ABHD5-PLIN5 inh 25.4*, Shn3 3UTR inh -14.4, Peg3 prom inh 4.1, TRPM1 prom inh -10.7, EWS-Fli block -7.2, ABHD5 PLIN5 conf 10.4 and HNF4 split-luc 17.1*.
For Cn1cnc([N+](=O)[O-])c1S(=O)(=O)c1cccc(Cl)c1 the results were ABHD5-PLIN5 inh 60.7*, PAX8 reporter 83.1*, Shn3 3UTR inh -13.2, Peg3 prom inh 111.5*, TRPM1 prom inh 18.2, EWS-Fli block 23.1, ABHD5 PLIN5 conf 64.0* and HNF4 split-luc 93.5*.
`O=C(NCC1CCCO1)C(c1ccncc1)N(Cc1cccs1)C(=O)Cn1nnc(-c2ccc(F)cc2)n1` (stereo not given) gave ABHD5-PLIN5 inh 2.9, PAX8 reporter 24.2, Shn3 3UTR inh -31.0, Peg3 prom inh 17.9, TRPM1 prom inh 8.8 and EWS-Fli block 16.1.
For O=C(C[C@H]1C=C[C@@H](NC(=O)Nc2cccc(F)c2)[C@H](CO)O1)NCC1CCCCC1 the results were PAX8 reporter 18.6 and EWS-Fli block -67.9.
For Cc1cc(Sc2nnc(N)s2)c2ccccc2n1 the results were ABHD5-PLIN5 inh 23.2*, PAX8 reporter 89.5*, Shn3 3UTR inh inconclusive, Peg3 prom inh 7.2, TRPM1 prom inh 48.1, EWS-Fli block 10.5, ABHD5 PLIN5 conf 38.2* and HNF4 split-luc 58.1*.
For O=C(O)/C=C/C(=O)c1ccc2c(c1)NC(=O)CO2 the results were ABHD5-PLIN5 inh 90.1*, PAX8 reporter -12.6, Shn3 3UTR inh 64.2, Peg3 prom inh 2.5, TRPM1 prom inh 1.2, EWS-Fli block -0.9, ABHD5 PLIN5 conf 90.9* and HNF4 split-luc 104.8*.
`CN(C)c1ccc(-n2cccc2/C=C/[N+](=O)[O-])cc1` gave ABHD5-PLIN5 inh 52.3*, PAX8 reporter 71.5*, Shn3 3UTR inh -21.6, Peg3 prom inh 93.8*, TRPM1 prom inh 66.2*, EWS-Fli block 19.7, ABHD5 PLIN5 conf 81.6* and HNF4 split-luc 71.4*.
For COc1ccc(CNC(=O)c2cccnc2Sc2ccc(Cl)cc2)cc1 the results were ABHD5-PLIN5 inh 88.6*, Shn3 3UTR inh 9.0, Peg3 prom inh 0.3, TRPM1 prom inh -0.9, EWS-Fli block 10.7, ABHD5 PLIN5 conf -5.7 and HNF4 split-luc 10.2.
CC(C)NC(=O)Nc1cccc2c1O[C@H](CN(C)C(=O)Nc1cccc3ccccc13)[C@H](C)CN([C@@H](C)CO)C2=O was read as PAX8 reporter 4.9 and EWS-Fli block 6.3.
For CC(C)c1cn(CC[C@H]2CC[C@H](NC(=O)C3CCOCC3)[C@H](CO)O2)nn1 the results were PAX8 reporter -7.8.
For CCC1(C)Cc2c(sc3nnn(CC(=O)Nc4ccc(C)cc4)c(=O)c23)CO1 (stereo not given) the results were ABHD5-PLIN5 inh 0.2, Shn3 3UTR inh 13.9, Peg3 prom inh 42.5 and TRPM1 prom inh 3.1.
Screening C#CC(=O)N(c1cc(OC)ccc1OC)C(C(=O)NC1CCCC1)c1cccs1 (stereo not given) returned ABHD5-PLIN5 inh 32.5*, Shn3 3UTR inh 89.8*, Peg3 prom inh 106.7*, ABHD5 PLIN5 conf 45.0* and HNF4 split-luc 44.7*.
Screening O=C(NCc1cccnc1)/C(=C\c1ccc(-c2ccc(Br)cc2)o1)S(=O)(=O)c1ccccc1 returned ABHD5-PLIN5 inh 73.3*, PAX8 reporter 30.2, Shn3 3UTR inh 95.9*, Peg3 prom inh 106.7*, TRPM1 prom inh 99.6*, EWS-Fli block 59.1*, ABHD5 PLIN5 conf 92.8* and HNF4 split-luc 82.7*.
Screening C[C@@H]1CN([C@@H](C)CO)C(=O)Cc2cc(NS(=O)(=O)c3ccc(F)cc3)ccc2O[C@H]1CN(C)Cc1ccc(-c2ccccc2)cc1 returned PAX8 reporter 51.3 and EWS-Fli block 20.4.
O=C(C=Cc1ccccc1Cl)c1ccccc1 was read as ABHD5-PLIN5 inh 36.7*, PAX8 reporter -36.8, Shn3 3UTR inh -39.8, Peg3 prom inh 3.1, TRPM1 prom inh -15.4, EWS-Fli block -20.7, ABHD5 PLIN5 conf 88.2* and HNF4 split-luc 70.9*.
CC(C)NC(=O)N(C)C[C@H]1Oc2ncc(C#CCc3ccccc3)cc2C(=O)N([C@H](C)CO)C[C@H]1C was read as EWS-Fli block -7.1.
For C[C@@H]1CN([C@H](C)CO)S(=O)(=O)c2ccc(C3=CCCC3)cc2O[C@H]1CN(C)C(=O)C1CC1 the results were EWS-Fli block 1.9.
CC(=O)NC(CSC(CC(=O)c1ccco1)c1ccc(C)cc1)C(=O)O (stereo not given) was read as ABHD5-PLIN5 inh 49.9*, PAX8 reporter -49.8, Shn3 3UTR inh -35.8, Peg3 prom inh -141.4, TRPM1 prom inh -36.3, EWS-Fli block -22.3, ABHD5 PLIN5 conf 39.8* and HNF4 split-luc 39.8*.
`COc1ccc(COCC(O)CN2CCC(CN3C(=O)c4cccc5cccc(c45)C3=O)CC2)cc1OC` (stereo not given) gave ABHD5-PLIN5 inh 0.8, PAX8 reporter 13.7, Shn3 3UTR inh 15.9, Peg3 prom inh 20.0 and TRPM1 prom inh 23.7.
For CC=Cc1ccc2n(c1=O)C[C@@H]1[C@@H](CO)[C@H](C(=O)NCC3CC3)[C@H]2N1Cc1ccccc1 (mixture of isomers) the results were PAX8 reporter 7.0 and EWS-Fli block 7.3.
`O=C(/C=C/c1ccc(-c2ccccc2[N+](=O)[O-])o1)c1ccc(F)cc1` gave ABHD5-PLIN5 inh 28.9*, Shn3 3UTR inh -9.2, Peg3 prom inh -36.7, TRPM1 prom inh -15.1, ABHD5 PLIN5 conf 42.6* and HNF4 split-luc 32.7*.
